# From PubChem
# The full list was thinned out, with hits kept by preference.
# Cycloheximide cs: Cycloheximide Counterscreen for Small Molecule Inhibitors of Shiga Toxin; max response, %; 300,000 compounds, 12% hits; cell reporter, cycloheximide protein synthesis inhibition counterscreen; in the data active = max response mostly above about 13%, no sharp cut-off; inactive = mostly below about 14%; also: read at 38.3 µM for the half of the compounds with a filed dose; 0% is about no effect
# Shiga toxin inh: A qHTS for Small Molecule Inhibitors of Shiga Toxin; 290,000 compounds, 9.2% hits; AID 2315, 2010; inhibition, % at 38.7 µM; Vero cells, Shiga toxin protein synthesis inhibition reporter; in the data active = inhibition mostly above about 28%, no sharp cut-off; inactive = mostly below about 43%; also: 0% is about no effect
# RE007 growth inh: qHTS Assay for Inhibitors of the HIV-1 protein Vpr | S. pombe RE007 Vpr strain, BacTiter-Glo ATP luminescence, 24 h | Potency, µM (series often up to 92.2 µM), without a hit: at the highest dose activity change, negative = less growth, usual class: inhibitors | 360,000 compounds, 0.21% hits | AID 651644, 2012; active = well fitted falling curve with a large enough effect; inconclusive = small, poorly fitted or top-dose-only effect; inactive = no such curve, though single readings can be large or run the other way; also: potency is read from the fitted curve at half-maximal effect; % is scaled to controls: 0 for no effect and ±100 for the full control effect; nearly all actives have a fitted effect of over 50% in size
#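 Fission yeast strain RE007, carrying one chromosomally integrated HIV-1 vpr copy, was seeded at OD 0.01 in PMG+AL medium with 23 nL pinned compound. After 24 h at 30 °C and 99% humidity, viability was read by BacTiter-Glo luminescence.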
# Giardia FBPA inh: qHTS Assay for Inhibitors of Fructose-1,6-bisphosphate Aldolase from Giardia Lamblia; A8B2U2; 290,000 compounds, 0.71% hits; Potency, µM (top dose mostly 59.6 µM), inactives show at the highest dose activity, negative = inhibition, actives largely listed as inhibitors; purified Giardia FBPA; also: potency is read from the fitted curve at half-maximal effect; % is scaled to controls: 0 for no effect and ±100 for the full control effect; nearly all actives have a fitted effect of over 55% in size
# Target sequence (A8B2U2 whole entry, looked up): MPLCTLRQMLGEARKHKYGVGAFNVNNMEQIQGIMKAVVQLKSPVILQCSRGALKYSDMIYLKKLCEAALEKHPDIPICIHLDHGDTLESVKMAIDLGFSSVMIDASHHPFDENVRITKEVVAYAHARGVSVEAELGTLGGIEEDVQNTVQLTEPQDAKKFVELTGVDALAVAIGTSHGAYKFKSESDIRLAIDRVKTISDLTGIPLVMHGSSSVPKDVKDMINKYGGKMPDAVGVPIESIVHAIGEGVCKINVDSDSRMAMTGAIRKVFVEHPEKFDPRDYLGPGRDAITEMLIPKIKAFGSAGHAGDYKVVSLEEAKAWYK
#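 Giardia FBPA (40 nM reagent) was preincubated 10 min at RT with compound (up to 57.5 uM final), then substrate plus GAPDH/TPI/NAD/arsenate coupling system with diaphorase/resazurin was added; resorufin fluorescence (525/598 nm) was read after 20 min.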
# LmPK inhibitor: qHTS Assay for Inhibitors of Leishmania Mexicana Pyruvate Kinase (LmPK) | Potency, µM (series often up to 57.5 µM), for inactives: at the highest dose activity change, negative = inhibition, hits mostly inhibitors | 290,000 compounds, 0.37% hits | purified LmPK, Kinase-Glo ATP luminescence, 1 h; also: potency is read from the fitted curve at half-maximal effect; % is scaled to controls: 0 for no effect and ±100 for the full control effect
# Target sequence (Q27686 whole entry, looked up): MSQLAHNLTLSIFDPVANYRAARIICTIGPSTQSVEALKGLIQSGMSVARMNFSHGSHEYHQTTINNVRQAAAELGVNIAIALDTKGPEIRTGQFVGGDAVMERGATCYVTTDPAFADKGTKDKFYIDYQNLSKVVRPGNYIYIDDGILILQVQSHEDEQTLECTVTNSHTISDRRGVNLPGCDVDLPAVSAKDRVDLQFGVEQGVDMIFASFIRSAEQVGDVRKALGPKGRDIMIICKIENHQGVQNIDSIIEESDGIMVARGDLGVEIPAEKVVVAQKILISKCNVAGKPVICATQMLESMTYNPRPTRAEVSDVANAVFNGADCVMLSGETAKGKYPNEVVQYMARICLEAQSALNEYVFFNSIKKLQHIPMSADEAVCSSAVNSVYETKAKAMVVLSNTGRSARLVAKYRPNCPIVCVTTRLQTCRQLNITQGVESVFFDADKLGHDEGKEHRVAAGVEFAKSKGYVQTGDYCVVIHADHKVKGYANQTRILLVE
#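 ATP generated from ADP (0.1 mM) and PEP (0.5 mM) by 0.1 nM LmPK over 1 h at room temperature (pH 7.2 imidazole buffer) was detected by coupled luciferase luminescence. Values were normalized to uninhibited and no-enzyme wells.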
# Tb PYK inh: qHTS of Trypanosoma Brucei Inhibitors | pyruvate kinase (Trypanosoma brucei), Q57TT1 | TbPYK enzyme, Kinase-Glo Plus ATP luminescence, 45 min | Potency, µM (top dose mostly 76.8 µM), without a hit: at the top dose activity, negative = inhibition, most hits filed as inhibitors | 410,000 compounds, 0.12% hits; also: potency is read from the fitted curve at half-maximal effect; % is scaled to controls: 0 for no effect and ±100 for the full control effect; nearly all actives have a fitted effect of over 50% in size
#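 In this concentration-response screen, enzyme-free wells defined baseline while DMSO plates tracked drift. Each reaction combined TbPYK, substrate, compound and 130 uM ADP for 45 min at room temperature. Kinase-Glo Plus luminescence gave the signal.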
# The depositor's hits bear a star; ? = inconclusive; nt = no result shown; + = active, no number; [ ] = remark or other dose. Unless noted, calls follow the shape of the dose curve; as a rule, active = well fitted curve in the direction sought with a large enough effect; inconclusive = small, poorly fitted or top-dose-only effect, or another doubt; inactive = no such curve, though single readings can be large; an effect the other way counts as inactive or inconclusive.
SMILES,Cycloheximide cs,Shiga toxin inh,RE007 growth inh,Giardia FBPA inh,LmPK inhibitor,Tb PYK inh
COC(=O)[C@@]1(Cc2ccc(OC)cc2)[C@H]2c3cc(C(=O)N(C)C)n(C)c3C[C@H]2CN1C(=O)c1ccccc1,nt,nt,nt,0.0%,nt,nt
Cc1[nH]c2ccccc2c1C(=O)C(=O)Nc1ccc2c(c1)OCCO2,34.2*,95.8*,-5.9%,nt,-0.5%,10.8%
Cc1c(C(=O)Nc2ccc(F)c(C(F)(F)F)c2)sc2nc(-c3ccccc3)cn12,nt,nt,nt,nt,nt,-2.3%
CCOc1ccc(S(=O)(=O)n2nc(C)c(S(=O)(=O)N3CCCCC3)c2C)cc1,nt,nt,nt,nt,nt,-7.1%
CC(NC(=O)CN1C(=O)COc2ccc(S(=O)(=O)N3CCCCCC3)cc21)c1ccccc1 (configuration not stated),nt,nt,nt,nt,nt,-6.9%
Cc1ccc(O)c(C2=Nc3ccccc3N=C(c3ccc([N+](=O)[O-])cc3)C2)c1,25.2*,15.0,15.6%,2.3%,1.8%,-6.5%
Cc1cc(C(=O)Nc2nnc(C(F)(F)F)s2)no1,10.6,20.7,-1.4%,-20.8%,3.2%,0.8%
Cc1cccc(Nc2nnc(SCC(=O)Nc3cccc(S(=O)(=O)N4CCCCC4)c3)s2)c1,29.2*,77.5*,-5.9%,-2.3%,-2.5%,-3.8%
O=[N+]([O-])c1ccc(S(=O)(=O)Nc2ccc(-c3ccccc3)cc2)cc1,nt,nt,35.5µM*,nt,nt,-2.9%
Cc1cccc(C(=O)NCC(=O)OC(C)C(=O)Nc2ccc(Cl)cn2)c1 (configuration not stated),nt,nt,6.1%,nt,nt,-4.7%
COC(=O)c1c(/N=C/N(C)C)sc2c1CCN(c1ncc(C(F)(F)F)cc1Cl)C2,27.8*,4.8,?,-23.1%,11.0%,-18.2%
Cc1cc(N2CCCc3ccccc32)n2ncnc2n1,0.2,21.1,11.7%,-0.4%,-2.6%,-2.0%
O=C(/C=C/c1c(Cl)cccc1Cl)Nc1ccncc1,13.4*,36.1,?,0.4%,11.1%,9.4%
CCN(CC)C(=O)Cn1cc(C(=O)C(=O)Nc2ccc3c(c2)OCCO3)c2ccccc21,48.2*,102.6*,18.4%,-10.6%,-2.0%,2.4%
CN(CCCC(=O)N1CCN(c2ncccn2)CC1)S(=O)(=O)c1ccc(F)cc1,nt,nt,-5.0%,nt,nt,-6.7%
N/C(=N\OC(=O)c1ccc(Br)o1)c1ccccn1,25.7*,60.5*,?,-1.8%,12.6µM*,-21.5%
c1ccc(Cc2cc(-c3ccccc3)on2)cc1,36.5*,90.4*,-2.9%,1.7%,0.5%,5.0%
CN(Cc1nc(-c2ccccc2)no1)C1CCOCC1,45.6*,59.1,-4.5%,6.5%,-13.4%,4.6%
Cc1ccc(Cl)cc1NC(=O)NCc1ccccn1,9.3,10.5,4.7%,-0.6%,3.8%,2.9%
O=C(CSc1nnc(-c2ccc(F)cc2)o1)c1ccc2c(c1)OCCO2,18.2*,9.7,-15.3%,4.2%,0.0%,2.0%
O=C(/C=C/c1cccs1)NC1CC1,18.5*,19.2,-6.7%,4.9%,-8.8%,-2.1%
CC1(C)OC(=O)C(=NNc2ccccc2C(=O)O)C(=O)O1,-1.5,-4.7,7.7%,-20.7%,-3.5%,5.5%
CC[C@@]1(c2ccccc2)C(=O)N(C(=O)OC)N1C(=O)OC,4.8,2.7,14.2%,-8.3%,0.6%,-7.4%
Cc1cc(C)cc(OCC(=O)Nc2ccc3c(c2)OCCO3)c1,18.9,36.6,-11.1%,6.8%,-3.1%,1.8%
Cc1cnc(C(=O)Nc2nc(-c3ccccc3)cs2)cn1,-1.6,4.1,-5.1%,-0.2%,3.4%,-6.4%
SMILES,Cycloheximide cs,Shiga toxin inh,RE007 growth inh,Giardia FBPA inh,LmPK inhibitor,Tb PYK inh
c1ccc(C2Oc3ccccc3C3CC(c4cccs4)=NN32)cc1 (configuration not stated),56.4*,104.7*,?,-24.8%,-0.3%,-4.3%
COC(=O)C1=C(C(=O)OC)[C@@H]2N(C)c3ccc(OC)cc3[C@@]23C[C@@H](C(=O)OC)N(S(=O)(=O)c2c(C)noc2C)C3=N1,nt,nt,nt,-0.6%[12.9 µM],-5.3%[11.5 µM],nt
Cc1ccccc1-c1nc(-c2cccnc2)no1,27.8*,82.6*,-25.2%,3.1%,-22.6%,-3.5%
CC(=O)Nc1cccc(-c2nc3ccccc3s2)c1,35.6*,97.9*,-7.4%,-5.8%,-8.7%,-2.8%
COc1ccc(NC(=O)CCN2C(=O)c3ccccc3S2(=O)=O)c(OC)c1,4.2,20.0,7.2%,-0.3%,11.3%,1.6%
Cc1ccc(NC(=O)Nc2cnccn2)cc1C,28.2*,96.5*,-16.0%,1.5%,2.4%,2.4%
CN(C)CCN(C(=O)c1ccc(C(=O)c2ccccc2)cc1)c1nc2cc3c(cc2s1)OCCO3,36.4*,81.1*,-11.3%,-17.8%,7.2%,0.9%
CC(=O)N1N=C(c2ccccc2)CC1c1ccccc1[N+](=O)[O-] (configuration not stated),14.0,-6.0,-19.3%,-20.9%,1.1%,-9.7%
O=C(CSc1ccccc1)N(c1ccc(Br)cc1)c1nccs1,9.3,-2.5,-5.8%,-0.8%,2.5%,1.2%
O=C(Nc1ccc2c(c1)nc1n2CCOC1)c1ccco1,32.5*,72.6*,-5.0%,0.2%,0.7%,-15.1%
O=C1OC(c2ccccc2)=N/C1=C\C=C\c1ccco1,1.5,-8.4,-1.3%,-1.3%,3.3%,-6.1%
Cc1ccc(C)c(N2CC(C(=O)Nc3cc(C)on3)CC2=O)c1 (configuration not stated),-4.1,29.1,8.1%,4.1%,5.2%,-1.1%
COc1ccc(C(=O)Nc2ccc3c(c2)OCCO3)cc1[N+](=O)[O-],17.9*,30.6*,-8.8%,-0.1%,0.5%,1.8%
Cc1nc2ccc(NC(=O)c3ccc([N+](=O)[O-])cc3)cc2s1,14.1,9.9,-9.1%,3.5%,-2.0%,-16.3%
O=C(NC(=S)Nc1ccccn1)c1cncc(Br)c1,41.3*,25.1,-11.2%,-25.9%,-3.0%,1.6%
Cc1cc2c(=O)n(Cc3ccco3)c(SCC(=O)N3CCCc4ccccc43)nc2s1,12.2*,4.8,-18.9%,1.8%,2.1%,0.5%
CCc1ccc(NC(=O)c2cnc(SC)nc2C)cc1,28.9*,41.7,0.3%,-5.6%,4.0%,-11.3%
COc1ccc(N2CCN(C(CNC(=O)C(=O)NCCc3ccccc3)c3cccnc3)CC2)cc1 (configuration not stated),nt,nt,nt,nt,nt,-3.3%
CCCCCCNC(=O)Nc1ccccc1,44.5*,61.3*,16.3%,-0.5%,-4.8%,-5.8%
COc1ccc(N=Nc2cc(C)ccc2O)cc1,48.2*,82.3*,-21.1%,-1.2%,?,2.9%
COc1cccc(N2CCN(C(=O)c3cnn(-c4ccccc4Cl)c3C3CCN(C(=O)OC(C)(C)C)CC3)CC2)c1,nt,nt,nt,nt,nt,-1.2%
Cc1cc(/C=N/Nc2nc(N)ncc2[N+](=O)[O-])c(C)n1-c1cccc(C(F)(F)F)c1,26.2*,61.7*,nt,?,-13.3%,nt
c1ccc2sc(NC3=NCN(Cc4ccc5c(c4)OCO5)CN3)nc2c1,-1.9,-7.1,-4.7%,-0.6%,-7.5%,-6.6%
CCOC(=O)c1c(S(=O)(=O)NCC(=O)N(C)Cc2ccccc2)c(C)n(C)c1C,nt,nt,nt,nt,nt,1.2%
Cc1ccc(C2CCN(C(=O)Nc3ccc(F)cc3)C2)cc1 (configuration not stated),19.2*,89.4*,7.6%,-5.4%,-0.2%,3.9%
